# Data from PubChem BioAssay AID504444 (National Center for Advancing Translational Sciences (NCATS), 2011).
# Out of some 360,000 compounds screened, about 7,500 (2.1%) were called active. Entries that show only a call come without a potency. Not shown: some 20% with an inconclusive outcome. The call rests on the fitted dose curve; in most records, active means well fitted inhibition curve with a large enough effect; inconclusive means small, poorly fitted or top-dose-only effect, or effect the other way; inactive means flat fitted curve, though single readings scatter. The sample as a whole holds a higher share of actives than the screen did.
# Assay: Nrf2 qHTS screen for inhibitors; further: nearly all actives have a fitted effect of over 60% in size
# Settings: A549 ARE-Fluc reporter, luciferase luminescence, 18-24 h; series mostly up to 46 µM
# Text: NIH Molecular Libraries Probe Production Network [MLPCN]
# NIH Chemical Genomics Center [NCGC]
# Assay Provider: Shyam Biswal, Johns Hopkins University
# Nrf2 is a transcription factor that maintains cellular redox homoestasis and protects cells from xenobiotics. Nrf2 binds to the antioxidant response element (ARE) to induce gene expression of a broad spectrum of genes that encode for antioxidants. […] Finding a small molecule that act as an inhibitor of Nrf2 function would represent a novel therapeutic target that could lead to improvement in survival of patients undergoing chemo- and/or radio- therapy.
# This is the Nrf2 activity measured in the luminescent read.
# 1. Shibata, T., et al., Genetic Alteration of Keap1 Confers Constitutive Nrf2 Activation and Resistance to Chemotherapy in Gallbladder Cancer. Gastroenterology, 2008.
# 2. Sjoblom, T., et al., The consensus coding sequences of human breast and colorectal cancers. Science, 2006. 314(5797): p. 268-74.
# NCGC Assay Protocol Summary:
# A concentration-response assay was performed with A549 ARE_Fluc cells which are suspended in 5% FBS OPTI-MEM. Five uL were dispensed into 1536-well white TC-treated plate using the Kalypsys dispenser to achieve a density of 5000 cells/well in all columns except column 1. The plate is incubated at 37deg C at 5% CO2 for 2 hours before 23 nL of compounds are added with the Kalypsys pin tool equipped with a 1,536-pin array containing 10-nL slotted pins (FP1S10, 0.457-mm diameter, 50.8 mm long; V&P Scientific). The control compounds Budesonide and Staurosporine are both added at a concentration of 2mM and Budesonide is also added as a 1:10 titration, starting at 200uM, to achieve dose-response. After an 18-24 hour incubation at 37deg C at 5% CO2, 5ul of medium is added to column 1. Afterwards 1ul of 5x of CellTiter-Fluor (Promega) is added to every well. The plate is then incubated at 37deg C at 5% CO2 for 30 minutes before they are read on the ViewLux (Perkin Elmer) for a fluorescent read Ex=405(10)/Em=525(10) for a 3 second exposure, 2x binning, and high gain. Then 3 uL of 3x BugLite is dispensed into all wells and the plate is incubated at ambient room temperature for 15 minutes. Afterwards another ViewLux read is performed using the clear filter to get a luminescent read with the settings of 40 second exposure, 2x binning, and high gain. Cytotoxicity is assessed through the first fluorescent read and then biochemical activity against Nrf2 is measured in the luminescent read.
# Potency means the concentration at half of the fitted maximal effect.
Compound,Potency,"activity change, negative = inhibition"
COc1ccc(CNC(=O)C[C@H]2C[C@H](C(=O)N3CCOCC3)[C@@]3(CCC4CCCC4)c4[nH]c5ccc(Cl)cc5c4CCN3C2=O)cc1OC,13 µM (active),–
Cc1cc(C)cc(NS(=O)(=O)c2ccc(Oc3ncc(C(F)(F)F)cc3Cl)cc2)c1,4.11 µM (active),–
COc1ccc(N2CCN(S(=O)(=O)c3ccc4c(c3)CC(=O)N4)CC2)cc1,inactive,–
COC(=O)c1ccc(CSc2nnc(NC(C)C)s2)cc1,inactive,–
O=C(c1c(F)cccc1Cl)N1CCN(c2ccccn2)CC1,inactive,–
COc1cccc(C(=O)NC2CCN(C#N)CC2)c1,inactive,–
Cc1ccc(C)c(S(=O)(=O)N(C)c2ccc(OC(=O)C3CCN(C(=O)c4ccc(F)cc4)CC3)cc2)c1,inactive,–
Oc1ccc(-c2nc3ccccc3nc2-c2ccc(O)cc2O)c(O)c1,inactive,–
CCOC(=O)C1CCCN(C(=O)c2sc3nc(C)nc(N4CCOCC4)c3c2C)C1 (stereo unspecified),inactive,–
COc1ccccc1CNC(=O)CCCCn1c(=O)c2ccccc2n(CC(=O)Nc2cc(Cl)ccc2C)c1=O,inactive,–
COc1cccc(CNc2ncc(-c3ccccc3)n2C)c1,inactive,–
CCCCNC(=O)c1ccc2c(c1)NC(=O)C(C(C)C)N2 (stereo unspecified),inactive,–
Cc1ccc(C)c(N2CCN(C(=O)C3CCC(CNS(=O)(=O)c4cccs4)CC3)CC2)c1 (stereo unspecified),18.4 µM (active),–
Cn1c(=O)c2c(nc(NCCc3ccccc3)n2Cc2ccccc2)n(C)c1=O,14.6 µM (active),–
COC(=O)COc1ccc(S(=O)(=O)Nc2ccc(NC(C)=O)cc2)cc1,inactive,–
CCCCn1nc(C(=O)Nc2cccc(C(=O)NC3CC3)c2)c2ccccc2c1=O,inactive,–
COc1ccc(-c2onc(C)c2C)cc1S(=O)(=O)NCc1cccs1,inactive,–
CCCCCCn1c(CN2CCCCC2)nc2c1c(=O)n(C)c(=O)n2C,inactive,–
COc1ccc(S(=O)(=O)Nc2ccc3cn[nH]c3c2)cc1[N+](=O)[O-],inactive,–
O=C(NCc1cccnc1)c1ccc(CS(=O)(=O)c2ccc(Br)cc2)o1,14.6 µM (active),–
O=[N+]([O-])c1cccc2ncccc12,inactive,–
CCOc1cc(N2CCOCC2)c(OCC)cc1NC(=O)COc1cccc2cccnc12,20.6 µM (active),–
COC(=O)[C@@]1(C)[C@H]2C(=O)N(Cc3ccccc3)C(=O)[C@H]2[C@H]2CN=C(SCC3CC3)N21,inactive,–

Compound,Potency,"activity change, negative = inhibition"
COc1ccccc1N1CCN(C(=O)CCS(=O)(=O)c2ccc3c(c2)NC(=O)C(C)S3)CC1 (stereo unspecified),inactive,–
O=C(Cc1ccc(Br)cc1)N1CCN(c2ccccn2)CC1,inactive,–
O=C(Nc1cc(-c2ccccc2)nn1-c1ccccc1F)c1ccc([N+](=O)[O-])cc1,20.6 µM (active),–
O=C(c1ccc2c(=O)n(Cc3ccco3)c(=S)[nH]c2c1)N1CCCC1,inactive,–
Oc1ccc(Cl)cc1C1C=C(c2ccc3c(c2)OCO3)NC(c2ccc(F)c(Br)c2)N1 (stereo unspecified),inactive,–
Cc1nc2c(-c3ccccc3)c(C)[nH]n2c(=O)c1Cl,20.6 µM (active),–
COc1cc(CC(=O)Nc2nc(-c3ccc(F)c(F)c3)cs2)cc(OC)c1OC,11.6 µM (active),–
CCN1C[C@@H]2[C@@H]3C(=O)N(Cc4ccccc4)C(=O)[C@@H]3[C@](Cc3ccccc3)(C(=O)OC)N2C1=NC1CCCCC1,inactive,–
CCCCCCC1(C)NC(c2ccc3c(c2)OCO3)=CC(c2ccccc2O)N1 (stereo unspecified),inactive,–
COc1ccc(C2=Nn3c(nnc3-c3ccccc3OC)SC2)cc1OC1CCCC1,16.4 µM (active),–
O=C(c1c(F)cccc1F)N1CCN(S(=O)(=O)c2ccc3c(c2)OCCO3)CC1,inactive,–
Cc1nn(Cc2ccc(F)cc2)c(C)c1NC(=O)c1noc2c1CCc1ccccc1-2,20.6 µM (active),–
Cc1cccc(CSc2nc3ccncc3n2Cc2ccc(C(=O)O)cc2)c1,inactive,–
COc1ccc(CNCCCn2cnc3c(OCc4ccccc4)ncnc32)cc1,inactive,–
CC(C)N(C(=O)[C@H]1C[C@H](CC(=O)NCCC2=CCCCC2)C(=O)N2CCc3c([nH]c4cc(CCC(=O)N(C)C)ccc34)[C@]12C)C(C)C,inactive,–
O=C(CN1CCN(c2ccc(Cl)cc2)CC1)N1CCCC1,inactive,–
O=C(CCc1ccccc1)NNC(=O)c1ccc(Br)cc1,inactive,–
O=C1Nc2ccc(Br)cc2/C1=N/N=C/C1=C(N2CCOCC2)C(=C\c2ccccc2)/CC1,20.6 µM (active),–
CCOC(=O)N1CCC(NC(=O)c2cnn(-c3cccc(C)c3)c2C2CCN(C(=O)OC(C)(C)C)CC2)CC1,inactive,–
COc1cc(OC)cc(-c2c(-c3ccc(F)cc3)c3cc(-c4ccc5cc[nH]c5c4)ccc3n2C)c1,inactive,–
O=C(C1CCCN(S(=O)(=O)c2cccc3nonc23)C1)N1CCN(c2ccccc2F)CC1 (stereo unspecified),inactive,–
O=[N+]([O-])c1cc(S(=O)(=O)Nc2cccc(Cl)c2)ccc1N=Nc1c(O)[nH]c2ccccc12,20.6 µM (active),–
Cc1cccc(NS(=O)(=O)c2ccc([N+](=O)[O-])cc2)n1,inactive,–

Compound,Potency,"activity change, negative = inhibition"
Cc1cc(C2=NNC(=Nc3ccc(S(=O)(=O)N4CCOCC4)cc3)SC2)c(C)n1CC1CCCO1 (stereo unspecified),inactive,–
Cc1ccc(C)c(N2CCN(C(=O)Cn3ncn4cccc4c3=O)CC2)c1,23.1 µM (active),–
Cc1nn(Cc2ccccc2)c2c1C(c1ccccc1)C(C#N)=C(N)O2 (stereo unspecified),inactive,–
CC1=Nc2cc(C(=O)N3CCC(C)CC3)ccc2Sc2ccc(Cl)cc21,16.4 µM (active),–
Cc1cccc(N2CCN(c3ccc(NC(=O)/C=C\C(=O)O)cc3)CC2)c1,inactive,–
CCC(C)(C)c1ccc(Oc2ccc(NC(=O)COC(=O)C3=COCCO3)cc2)cc1,8.2 µM (active),–
COc1ccc(S(=O)(=O)N2CCCCC2)cc1NC(=O)COc1ccccc1,inactive,–
COc1ccc(-c2sc3ccc(OC)cc3c2C#Cc2ccccn2)cc1,inactive,–
CCC1CCCCN1Cc1c(O)ccc2c(=O)c(Oc3ccccc3Cl)c(C(F)(F)F)oc12 (stereo unspecified),inactive,–
CC(C)Cn1c(-c2ccc(S(=O)(=O)N3CCOCC3)cc2)csc1=Nc1cc(Cl)ccc1Cl,inactive,–
O=C(CC1Sc2ccccc2NC1=O)NNc1ccc(Cl)c(Cl)c1 (stereo unspecified),inactive,–
Cc1c(C)n(Cc2ccc(Cl)cc2)c2ccc(C(=O)N3CCN(c4ccccc4F)CC3)cc12,inactive,–
Cc1cc(-c2ccc(C)c(S(=O)(=O)Nc3ccc(S(N)(=O)=O)cc3)c2)on1,inactive,–
Cc1ccc(O)c(NC(=O)CCS(=O)(=O)c2nc(-c3ccc4c(c3)OCO4)cc(C(F)(F)F)n2)c1,–,8.08% [at 9.27 µM] (inactive)
Cc1cc(Br)ccc1NC(=O)Cn1cnc2sc(C)c(S(=O)(=O)N3CCN(C)CC3)c2c1=O,–,4.06% [at 9.27 µM] (inactive)
CCOc1ccc(/C=C(/C#N)c2nnc(N3CCOCC3)n2-c2ccccc2)cc1OC,inactive,–
CN1C(c2ccc(F)cc2)=CS/C1=C(/C#N)c1nnc2n1-c1ccccc1SC2,inactive,–
Cc1cc(OCC(=O)NCC2(N(C)C)CCCCC2)cc(C)c1Cl,inactive,–
CC(C)Cc1cc(C(=O)Nc2cc(Br)ccc2O)no1,inactive,–
CC(=O)NCCNC(=O)c1cc(-c2cccc3ccccc23)nc2ccccc12,inactive,–
COCCNC(=O)c1ccc(N2CCC3(CC2)OCCO3)c([N+](=O)[O-])c1,inactive,–
CC1CCCCN1S(=O)(=O)c1ccc(S(=O)(=O)N(CC(=O)Nc2ccccc2)Cc2cccs2)cc1 (stereo unspecified),inactive,–
COc1cc(C2CC(=O)Oc3cc(OC)c(OC)c(OC)c32)cc(OC)c1OC (stereo unspecified),inactive,–

Compound,Potency,"activity change, negative = inhibition"
COc1cc(OC)cc(C(=O)Nc2ccc(S(=O)(=O)Nc3cc(C)on3)cc2)c1,inactive,–
O=C(CSc1ncnc2scc(-c3ccccc3)c12)NCc1ccc2c(c1)OCO2,inactive,–
O=C(Nc1cccc(NC(=O)c2ccc(Br)cc2)c1)c1ccccc1,inactive,–
COc1ccc2c(c1)c(=Cc1ccc(N(C)C)cc1)c1cc(-c3ccccc3)[n+](C)n12,16.4 µM (active),–
CCCCN1CC(c2nc3ccccc3n2CCCCOc2ccc(C)cc2C)CC1=O (stereo unspecified),inactive,–
Cc1ccc(-c2nn(CCC(=O)Nc3ccc(OC(F)(F)F)cc3)c(=O)c3ccccc23)cc1,inactive,–
CCOC(=O)CCC(NC(=O)c1ccc(CNc2nc3cc(C(F)(F)F)ccc3nc2C(=O)OCC)cc1)C(=O)OCC (stereo unspecified),inactive,–
Cc1ccc(C)c(-n2c(SCC(=O)O)nc3sc4c(c3c2=O)CCCC4)c1,inactive,–
COc1ccc(NS(=O)(=O)c2cc(NC(=O)/C=C/c3cc(OC)c(OC)c(OC)c3)ccc2N2CCCCC2)cc1,inactive,–
Cc1cc2c(cc3c(SCc4cccc(Cl)c4)nnc(C)n32)o1,inactive,–
Cc1cccc(NC(=O)c2cccc(S(=O)(=O)N3CCCC3)c2)n1,inactive,–
O=C(NCc1cccs1)C1CCN(S(=O)(=O)c2ccc3c(c2)OCCO3)CC1,inactive,–
CN1CCN(c2ccc(NC(=O)c3cc(Cl)c4c(c3)OCCO4)cc2)CC1,inactive,–
CCn1ccnc1CN(C)C(=O)c1cc(COc2ccc(-n3cncn3)cc2)on1,inactive,–
Cc1ccccc1OCc1ccc(-c2nc(C#N)c(N3CCCCC3)o2)o1,inactive,–
CC1Sc2ccc(C(=O)NCc3ccccc3Cl)cc2NC1=O (stereo unspecified),inactive,–
Cc1cccc(N=C2NC(=O)/C(=C/c3cn(C)c4ccccc34)S2)c1,14.6 µM (active),–
Cc1ccccc1Cn1nc(C)c(NC(=O)c2cc(-c3ccc(F)cc3)on2)c1C,inactive,–
O=C(c1ccccc1)N1CCN(C(=O)c2cc3nc(-c4ccccc4)cc(C(F)(F)F)n3n2)CC1,25.9 µM (active),–
O=C1CCCC2=C1[C@@]1(CCC(c3ccccc3)C1)N=C(Nc1nc3ccccc3o1)N2 (stereo partly specified),inactive,–
COc1ccc(S(=O)(=O)N(C)C[C@@H]2Oc3ccc(NC(=O)Nc4c(C)noc4C)cc3C(=O)N([C@H](C)CO)C[C@@H]2C)cc1,inactive,–
COc1ccc(C(=O)NNC(=S)NC(=O)c2ccccc2[N+](=O)[O-])cc1,inactive,–
